From PubChem BioAssay (Tox21)
Where “and” joins values, the source holds several entries; their conditions need not be identical. Identical values can stand only once. Results filed as inconclusive are left out. Calls of active or inactive are those of the source. Unless noted, calls follow the shape of the dose curve; as a rule, active = well fitted curve in the direction sought with a large enough effect in the repeat runs; inconclusive = weak or mixed curves; inactive = no such curve, though single readings can be large; an effect the other way counts as inactive or inconclusive.

Columns and labels:
[1] = qHTS assay to identify small molecule agonists of the constitutive androstane receptor (CAR) signaling pathway - cell viability counter screen (AID 1224836); also: nearly all actives have a fitted effect of over 45% in size; also: potency is read from the fitted curve at half-maximal effect; as to viability change, negative = cytotoxic: series mostly up to about 92 µM
Procedure, shortened: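 Using CellTiter-Fluor, viability of HepG2 cells harbouring hCAR and CYP2B6-2.2kb was measured following 23 h incubation with a 15-concentration compound series plus PK11195 (0.75 uM final).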

[2] = qHTS assay to identify small molecule antagonists of the constitutive androstane receptor (CAR) signaling pathway - cell viability counter screen (AID 1224837); also: nearly all actives have a fitted effect of over 45% in size; also: potency is read from the fitted curve at half-maximal effect; as to activity change, negative = cytotoxicity: series mostly up to about 92 µM
Procedure, shortened: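 Counter screen run in HepG2-CYP2B6-hCAR cells: 4 hr settle, compound titration (15 concentrations) with 50 nM CITCO, 23 hr at 37 C/5% CO2, CellTiter-Fluor fluorescence.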

[3] = molecular target: Nuclear receptor subfamily 1 group I member 3 (Homo sapiens) (UniProt Q14994); assay: qHTS assay to identify small molecule antagonists of the constitutive androstane receptor (CAR) signaling pathway (AID 1224838);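 also: HepG2 cells stably expressing hCAR with CYP2B6 luciferase reporter stimulated by CITCO; nearly all actives have a fitted effect of over 40% in size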; also: potency is read from the fitted curve at half-maximal effect
Procedure, shortened: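 Cell line: HepG2 double-stable for hCAR and CYP2B6-2.2kb reporter. Agonist: CITCO, 50 nM final. Compounds: 15 concentrations, 24 h, 37 C. Detection: ONE-Glo luminescence.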

[4] = molecular target: Nuclear receptor subfamily 1 group I member 3 (Homo sapiens) (UniProt Q14994); assay: qHTS assay to identify small molecule agonists of the constitutive androstane receptor (CAR) signaling pathway (AID 1224839); also: nearly all actives have a fitted effect of over 15% in size; also: potency is read from the fitted curve at half-maximal effect;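 as to activation: HepG2 cells stably carrying human CAR and a CYP2B6 luciferase reporter; series mostly up to about 92 µM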
Procedure, shortened: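 Double-stable HepG2 cells (hCAR, CYP2B6-2.2kb) seeded 4 h before compound addition. Exposure 24 h with 0.75 uM PK11195 final. Luciferase detected by ONE-Glo.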

[5] = qHTS assay to identify small molecule antagonists of the estrogen related receptor signaling pathway with the pleiotropic PPARgamma coactivator (PGC) from Tox21 10K library - cell viability counter screen (AID 1224840; active = well fitted cell-killing curve with a large enough effect in the repeat runs, not every such curve was filed as active; also: nearly all actives have a fitted effect of over 40% in size; also: potency is read from the fitted curve at half-maximal effect)
Procedure, shortened: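 Following seeding of 2,000 PGC/ERR cells/well and 6 hours' incubation, test compounds were delivered in DMSO. The plates then sat 17.5 hours at 37 C before a fluorogenic live-cell protease reagent (CellTiter-Fluor) was read after 30 min.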

[6] = molecular target: Thyrotropin receptor (Homo sapiens) (UniProt P16473); assay: qHTS assay to identify small molecule agonists of the thyroid stimulating hormone receptor (TSHR) signaling pathway (AID 1224843; calls by dose curve; also: nearly all actives have a fitted effect of over 45% in size; also: potency is read from the fitted curve at half-maximal effect)
Procedure, shortened: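 Steps: seed 800 TSHR-HEK293 cells per well; add test compound and hold 30 min at ambient temperature; dispense cAMP-d2 then anti-cAMP cryptate; incubate 1 h at ambient; measure fluorescence intensity.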

[7] = qHTS assay to identify small molecule agonists of the hypoxia (HIF-1) signaling pathway - cell viability counter screen (AID 1224844; calls by dose curve; also: nearly all actives have a fitted effect of over 50% in size; also: potency is read from the fitted curve at half-maximal effect)
Procedure, shortened: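 Cells (HRE-bla ME-180, 2,000 per well) sat 5 hrs at 37C, got compound for 17 hrs, were read for CCF4-AM FRET, and were finally lysed with CellTiter-Glo for a 30 min room-temperature luminescence read.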

[8] = qHTS assay to identify small molecule agonists of H2AX (AID 1224845; active = well fitted activation curve with a large enough effect in the signal ratio in the repeat runs, not every such curve was filed as active; the % refers to the signal ratio; also: potency is read from the fitted curve at half-maximal effect)
Procedure, shortened: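 Wild-type CHO-K1 cells, plated overnight, exposed 3hr at 37C to 15 concentrations (0.76% DMSO final). Lysed, then HTRF anti-pH2AX (S139) cryptate and anti-H2AX-d2 antibodies, 24 hr room temperature; 665/620 nm emission read.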

[9] = qHTS assay to identify small molecule agonists of the estrogen related receptor signaling pathway with the pleiotropic PPARgamma coactivator (PGC) from Tox21 10K library (AID 1224842); also: nearly all actives have a fitted effect of over 15% in size
Procedure, shortened: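 PGC/ERR reporter cell line, 2,000 cells per well, incubated 6 h at 37 C before 23 nL compound in DMSO was added. After 18 h at 37 C, One-Glo luminescence read following 30 min at room temperature.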

[10] = qHTS assay to identify small molecule antagonists of the estrogen related receptor signaling pathway with the pleiotropic PPARgamma coactivator (PGC) from Tox21 10K library (AID 1224841; call rule not given here; also: actives are mostly falling curves and most rising ones were filed inactive; nearly all actives have a fitted effect of over 50% in size; also: potency is read from the fitted curve at half-maximal effect; as to activity, negative = inhibition: series mostly up to about 92 µM)
Procedure, shortened: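 qHTS antagonist format: PGC/ERR cells, 2k/well, compound in DMSO by pin transfer after 6 h attachment, 18 h treatment at 37 C, One-Glo luminescence read at 30 min.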
% is scaled to controls: 0 for no effect and ±100 for the full control effect.

Nuclear receptor subfamily 1 group I member 3 (Homo sapiens), sequence (Q14994 whole entry, looked up): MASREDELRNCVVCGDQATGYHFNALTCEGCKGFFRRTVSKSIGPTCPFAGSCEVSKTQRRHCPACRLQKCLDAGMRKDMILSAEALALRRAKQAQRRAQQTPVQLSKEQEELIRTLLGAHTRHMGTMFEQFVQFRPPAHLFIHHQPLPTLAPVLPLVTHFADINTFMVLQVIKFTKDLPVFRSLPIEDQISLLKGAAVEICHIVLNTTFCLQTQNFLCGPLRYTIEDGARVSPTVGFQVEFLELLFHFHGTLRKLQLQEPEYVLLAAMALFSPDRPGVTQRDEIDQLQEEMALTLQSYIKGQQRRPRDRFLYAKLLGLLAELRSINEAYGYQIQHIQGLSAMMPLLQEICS
Thyrotropin receptor (Homo sapiens), sequence (P16473 whole entry, looked up): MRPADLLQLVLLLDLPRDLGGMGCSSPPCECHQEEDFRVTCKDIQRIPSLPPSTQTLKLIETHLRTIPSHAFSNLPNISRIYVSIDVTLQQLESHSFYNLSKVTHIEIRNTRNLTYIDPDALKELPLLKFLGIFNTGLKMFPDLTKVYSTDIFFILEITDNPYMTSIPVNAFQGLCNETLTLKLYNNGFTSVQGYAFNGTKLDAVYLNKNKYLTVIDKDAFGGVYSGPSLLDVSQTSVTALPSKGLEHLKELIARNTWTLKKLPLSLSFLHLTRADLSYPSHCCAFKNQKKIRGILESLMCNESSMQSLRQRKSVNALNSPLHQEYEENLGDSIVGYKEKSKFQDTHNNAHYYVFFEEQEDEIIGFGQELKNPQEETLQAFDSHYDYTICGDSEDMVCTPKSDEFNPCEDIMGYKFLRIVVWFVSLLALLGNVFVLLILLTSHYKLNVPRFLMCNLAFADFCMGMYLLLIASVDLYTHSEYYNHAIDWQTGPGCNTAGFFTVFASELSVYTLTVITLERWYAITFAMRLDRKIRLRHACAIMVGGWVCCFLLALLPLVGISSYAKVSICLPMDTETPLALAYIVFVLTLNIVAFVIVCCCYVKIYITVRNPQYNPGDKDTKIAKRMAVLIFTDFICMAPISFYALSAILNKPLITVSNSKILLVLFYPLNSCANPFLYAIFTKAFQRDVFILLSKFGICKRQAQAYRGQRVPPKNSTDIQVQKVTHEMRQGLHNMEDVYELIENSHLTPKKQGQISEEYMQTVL

CC1CNCC(C)O1 (configuration not stated)
inactive: Potency [1] | Potency [2] | Potency [3] | Potency [4] | Potency [5] | Potency [6] | Potency [7]

CCCCCCCCCCCCOC(=O)c1cc(O)c(O)c(O)c1
inactive: Potency [4] | Potency [6]
active: Potency [1] 68.3 µM | Potency [2] 68.3 µM | Potency [3] 76.6 µM | Potency [5] 30.5 µM and 6.11 µM | Potency [7] 48.8 µM and 54.9 µM | Potency [8] 11.3 µM

C[Si](C)O[Si](C)C
inactive: Potency [1] | Potency [2] | Potency [3] | Potency [4] | Potency [5] | Potency [6] | Potency [7] | Potency [8]

Cc1cccc(C)n1
inactive: Potency [1] | Potency [2] | Potency [3] | Potency [4] | Potency [5] | Potency [6]

CCCCCCCCCCCCCCNCCO
active: Potency [4] 8.41 µM | Potency [8] 43.8 µM
inactive: Potency [1] | Potency [2] | Potency [3] | Potency [5] | Potency [6]

CCCCCCCC/C=C\CCCCCCCC(=O)NCc1ccc(O)c(OC)c1
inactive: Potency [1] | Potency [2] | Potency [3] | Potency [4] | Potency [5] | Potency [9] | Potency [7] | Potency [8]

CCOC(=O)COc1ccc(C)cc1
inactive: Potency [1] | Potency [2] | Potency [3] | Potency [4] | Potency [5] | Potency [6] | Potency [7] | Potency [8]

Brc1ccccc1-c1ccccc1
inactive: Potency [1] | Potency [2] | Potency [3] | Potency [4] | Potency [5] | Potency [9]
active: Potency [7] 36.8 µM

CCCCN(C)C
inactive: Potency [1] | Potency [2] | Potency [3] | Potency [4] | Potency [5] | Potency [6] | Potency [7] | Potency [8]

COc1cc(C(C)C)c2c(c1)S(=O)(=O)N(COc1cc(=O)n3cccc(OCCN4CCCCC4)c3n1)C2=O
inactive: viability change, negative = cytotoxic [1] -20.4% [at 19 µM] | activity change, negative = cytotoxicity [2] -19.6% [at 19 µM] | activity, negative = inhibition [3] -19.4% [at 19 µM] | activation [4] -2.29% [at 19 µM] | viability change, negative = cytotoxic [5] -15.4% [at 19 µM] | activation [6] -0.216% [at 19 µM] | activity change, negative = cytotoxicity [7] -17% [at 15.8 µM]

CCc1cccc(C)c1
inactive: Potency [1] | Potency [2] | Potency [3] | Potency [4] | Potency [5] | Potency [6] | Potency [7] | Potency [8]

O=S(O)O
inactive: viability change, negative = cytotoxic [1] 7.71% [at 19 µM] | activity change, negative = cytotoxicity [2] -3.41% [at 19 µM] | activity, negative = inhibition [3] -9.95% [at 19 µM] | activation [4] -1.32% [at 19 µM] | viability change, negative = cytotoxic [5] -6.77% [at 19 µM] | activation [6] 2.79% [at 19 µM] | activity change, negative = cytotoxicity [7] 0.552% [at 15.8 µM] | activation (H2AX phosphorylation) [8] -2.47% [at 31.6 µM]

CCc1ccc(C)nc1
inactive: Potency [1] | Potency [2] | Potency [3] | Potency [4] | Potency [5] | Potency [6] | Potency [7] | Potency [8]

CCCCCCCCCCCCCC[n+]1ccccc1
active: Potency [1] 7.7 µM | Potency [2] 9.69 µM | Potency [3] 48.6 µM | Potency [5] 54.5 µM
inactive: Potency [4] | Potency [9] | Potency [8]

CC1CCCCC1
inactive: Potency [1] | Potency [2] | Potency [3] | Potency [4] | Potency [5] | Potency [6] | Potency [7] | Potency [8]

c1ccc2c(c1)CCC2
inactive: Potency [1] | Potency [2] | Potency [3] | Potency [4] | Potency [5] | Potency [6] | Potency [7]

CC(C)C(=O)OCc1ccccc1
inactive: Potency [1] | Potency [2] | Potency [3] | Potency [4] | Potency [5] | Potency [6] | Potency [7]

CSc1ccc2c(c1)N(CCC1CCCCN1C)c1ccccc1S2 (configuration not stated)
active: Potency [1] 48.4 µM | Potency [2] 54.3 µM | Potency [5] 30.5 µM and 29.8 µM | Potency [7] 21.8 µM and 21.3 µM
inactive: Potency [3] | Potency [4] | Potency [6]

CCOC(=O)CN
inactive: Potency [1] | Potency [2] | Potency [3] | Potency [4] | Potency [5] | Potency [6] | Potency [7]

Cn1cnc2ncnc(N)c21
inactive: Potency [1] | Potency [2] | Potency [3] | Potency [4] | Potency [5] | Potency [6] | Potency [7] | Potency [8]

CC(C)(C)CC(C)(C)c1ccccc1O
inactive: Potency [1] | Potency [2] | Potency [4] | Potency [5] | Potency [10] | Potency [9]
active: Potency [6] 13.8 µM

CC1=C(/C=C/C(C)=C/C=C/C(C)=C/C(=O)Nc2ccc(O)cc2)C(C)(C)CCC1
active: Potency [1] 23.7 µM | Potency [2] 29.8 µM | Potency [5] 28 µM and 13.3 µM | Potency [10] 6.27 µM | Potency [6] 22.2 µM and 11.9 µM | Potency [7] 22.4 µM and 19 µM
inactive: Potency [4] | Potency [9] | Potency [8]

C=CC(C)(CCC=C(C)C)OC(=O)/C=C/c1ccccc1 (configuration not stated)
inactive: Potency [1] | Potency [2] | Potency [3] | Potency [5] | Potency [6] | Potency [7]

CC1(C)COCN1
inactive: Potency [1] | Potency [2] | Potency [4] | Potency [5] | Potency [10] | Potency [9] | Potency [6] | Potency [8]

CCN=C1C=CC(=C(c2ccc(N(CC)CC)cc2)c2ccc(N(CC)CC)cc2)c2ccccc21
inactive: Potency [4]
active: Potency [1] 6.08 µM | Potency [2] 6.08 µM | Potency [3] 6.08 µM | Potency [5] 9.63 µM | Potency [7] 21.7 µM

CC(C)OC(=O)c1cc(C(=O)OC(C)C)cc([N+](=O)[O-])c1
inactive: Potency [1] | Potency [2] | Potency [3] | Potency [5] | Potency [10] | Potency [7]
active: Potency [6] 22.2 µM

Cc1ccc(N)cc1O
active: Potency [4] 27.3 µM
inactive: Potency [1] | Potency [2] | Potency [3] | Potency [5] | Potency [7]

C/C=C/CO
inactive: Potency [1] | Potency [2] | Potency [3] | Potency [4] | Potency [5] | Potency [6] | Potency [8]

CNCC[C@H](Oc1cccc2ccccc12)c1cccs1
inactive: Potency [4] | Potency [9] | Potency [6]
active: Potency [1] 21.1 µM | Potency [2] 26.6 µM | Potency [3] 29.8 µM | Potency [10] 33.5 µM
